In PubChem BioAssay (EPA / NIEHS):
Calls of active or inactive are those of the source. The calls were made as follows: active = hit-call score of the fitted dose curve at least 0.9, where 1 is the maximum; inactive = score below 0.9.

These compounds were tested on Interferon-gamma inducible Protein 10 (IP10), CXCL10 (gene 3627) (assay: BSK_BE3C_IP10: BioMAP Diversity Plus: BE3C Assay for Interferon-gamma inducible Protein 10 (IP10) Biomarker Activity (AID 2283034)). Conditions: primary human bronchial epithelial cells; actives raise or lower the signal.
Method in brief: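 Chemical is dosed onto human lung bronchial epithelial primary cells, cultures are incubated 24 h, and IP-10 is then quantified by ELISA. Gain or loss of signal is fitted in both directions relative to DMSO.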

Row | Compound | AC50 | outcome
1 | O=C(N[C@@H](c1ccccc1)[C@@H]1CCCCN1)c1cccc(C(F)(F)F)c1Cl | 33.5 µM (active) | –
2 | COc1ccc(OC(F)(F)F)cc1CN[C@H]1CCCN[C@H]1c1ccccc1 | – | inactive
3 | CCCCCCCCCCCCCCCCO | – | inactive
4 | CC1=C(C)S(=O)(=O)CCS1(=O)=O | – | inactive
5 | O=C(O)c1cccnc1 | – | inactive
6 | CC(=O)OCC(COC(C)=O)OC(C)=O | – | inactive
7 | CC(=O)O | – | inactive
8 | Oc1ccc(O)cc1 | – | inactive
9 | O=C1CCCCC1 | – | inactive
10 | C/C=C/C=C/C(=O)O | – | inactive
11 | CCCCC(CC)COP(=O)(OCC(CC)CCCC)OCC(CC)CCCC (configuration not stated) | – | inactive
12 | CC(=O)S[C@H](C(=O)N[C@H]1Cc2ccccc2[C@H]2CCC[C@@H](C(=O)O)N2C1=O)C(C)C | – | inactive
13 | CN(C)C(=O)NC1(c2ccccc2)CCN(CCC[C@]2(c3ccc(Cl)c(Cl)c3)CCCN(C(=O)c3ccccc3)C2)CC1 | – | inactive
14 | CCCCCCCCCC[N+](C)(C)[O-] | – | inactive
15 | CC(C)c1cccc(C(C)C)c1NC(=O)NS(=O)(=O)c1cc(C(C)(C)O)co1 | – | inactive
16 | OCC(O)CO | – | inactive
17 | Nc1nc(Cl)nc2c1ncn2[C@H]1C[C@H](O)[C@@H](CO)O1 | – | inactive
18 | CCCCCCCC(=O)OC | – | inactive
19 | N[C@@H](Cc1c[nH]c2ccccc12)C(=O)O | – | inactive
20 | CCCC(=O)O | – | inactive
21 | Cc1cn([C@H]2C=C[C@@H](CO)O2)c(=O)[nH]c1=O | – | inactive
22 | O=NO | – | inactive
23 | Oc1ccccc1O | – | inactive
24 | Cc1cc(SC2=C(O)C[C@@](CCc3ccc(N)cc3)(C(C)C)OC2=O)c(C(C)(C)C)cc1CO | – | inactive
25 | CCN(CC)CCOc1ccc(C(=C(Cl)c2ccccc2)c2ccccc2)cc1 | 15.3 µM (active) | –
26 | CC(C)COC(=O)CCCCC(=O)OCC(C)C | – | inactive
27 | O=C(O)CN(CC(=O)O)CC(=O)O | – | inactive
28 | CS(=O)(=O)c1ccc([C@@H](C[C@H]2CCC(=O)C2)C(=O)Nc2cnccn2)cc1Cl | – | inactive
29 | CCCCCCC(C=O)=Cc1ccccc1 | – | inactive

Each compound was assayed on Monokine induced gamma interferon (MIG), CXCL9 (gene 4283) (assay: BSK_BE3C_MIG: BioMAP Diversity Plus: BE3C Assay for Monokine induced gamma interferon (MIG) Biomarker Activity (AID 2283035;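 as to outcome: MIG protein measured by ELISA in BE3C cultures after 24 h of dosing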)). Conditions: primary human bronchial epithelial cells; actives raise or lower the signal.
Method in brief: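 Primary human bronchial epithelial cells treated for 24 h; MIG levels measured by ELISA, fitted bidirectionally versus DMSO. Parallel SRB total-protein staining assessed cytotoxicity.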

Row | Compound | AC50 | outcome
30 | O=C(N[C@@H](c1ccccc1)[C@@H]1CCCCN1)c1cccc(C(F)(F)F)c1Cl | 34.7 µM (active) | –
31 | COc1ccc(OC(F)(F)F)cc1CN[C@H]1CCCN[C@H]1c1ccccc1 | – | inactive
32 | CCCCCCCCCCCCCCCCO | – | inactive
33 | CC1=C(C)S(=O)(=O)CCS1(=O)=O | – | inactive
34 | O=C(O)c1cccnc1 | – | inactive
35 | CC(=O)OCC(COC(C)=O)OC(C)=O | – | inactive
36 | CC(=O)O | – | inactive
37 | Oc1ccc(O)cc1 | – | inactive
38 | O=C1CCCCC1 | – | inactive
39 | C/C=C/C=C/C(=O)O | – | inactive
40 | CCCCC(CC)COP(=O)(OCC(CC)CCCC)OCC(CC)CCCC (configuration not stated) | – | inactive
41 | CC(=O)S[C@H](C(=O)N[C@H]1Cc2ccccc2[C@H]2CCC[C@@H](C(=O)O)N2C1=O)C(C)C | – | inactive
42 | CN(C)C(=O)NC1(c2ccccc2)CCN(CCC[C@]2(c3ccc(Cl)c(Cl)c3)CCCN(C(=O)c3ccccc3)C2)CC1 | – | inactive
43 | CCCCCCCCCC[N+](C)(C)[O-] | – | inactive
44 | CC(C)c1cccc(C(C)C)c1NC(=O)NS(=O)(=O)c1cc(C(C)(C)O)co1 | – | inactive
45 | OCC(O)CO | – | inactive
46 | Nc1nc(Cl)nc2c1ncn2[C@H]1C[C@H](O)[C@@H](CO)O1 | – | inactive
47 | CCCCCCCC(=O)OC | – | inactive
48 | N[C@@H](Cc1c[nH]c2ccccc12)C(=O)O | – | inactive
49 | CCCC(=O)O | – | inactive
50 | Cc1cn([C@H]2C=C[C@@H](CO)O2)c(=O)[nH]c1=O | – | inactive
51 | O=NO | – | inactive
52 | Oc1ccccc1O | – | inactive
53 | Cc1cc(SC2=C(O)C[C@@](CCc3ccc(N)cc3)(C(C)C)OC2=O)c(C(C)(C)C)cc1CO | – | inactive
54 | CCN(CC)CCOc1ccc(C(=C(Cl)c2ccccc2)c2ccccc2)cc1 | 25.7 µM (active) | –
55 | CC(C)COC(=O)CCCCC(=O)OCC(C)C | – | inactive
56 | O=C(O)CN(CC(=O)O)CC(=O)O | – | inactive
57 | CS(=O)(=O)c1ccc([C@@H](C[C@H]2CCC(=O)C2)C(=O)Nc2cnccn2)cc1Cl | – | inactive
58 | CCCCCCC(C=O)=Cc1ccccc1 | – | inactive

The compounds below were run on Transforming growth factor beta 1 (TGFb1), TGFB1 (gene 7040) (assay: BSK_BE3C_TGFb1: BioMAP Diversity Plus: BE3C Assay for Transforming growth factor beta 1 (TGFb1) Biomarker Activity (AID 2283036;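 as to outcome: TGF-b1 protein level measured by ELISA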)). Conditions: primary human bronchial epithelial cells; actives raise or lower the signal.
Method in brief: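 Primary human lung bronchial epithelial cells; compound exposure 24 h; TGF-b1 by ELISA; bidirectional fit, DMSO baseline. Parallel SRB total-protein staining for cytotoxicity.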

Row | Compound | AC50 | outcome
59 | O=C(N[C@@H](c1ccccc1)[C@@H]1CCCCN1)c1cccc(C(F)(F)F)c1Cl | 36.7 µM (active) | –
60 | COc1ccc(OC(F)(F)F)cc1CN[C@H]1CCCN[C@H]1c1ccccc1 | – | inactive
61 | CCCCCCCCCCCCCCCCO | – | inactive
62 | CC1=C(C)S(=O)(=O)CCS1(=O)=O | – | inactive
63 | O=C(O)c1cccnc1 | – | inactive
64 | CC(=O)OCC(COC(C)=O)OC(C)=O | – | inactive
65 | CC(=O)O | – | inactive
66 | Oc1ccc(O)cc1 | – | inactive
67 | O=C1CCCCC1 | – | inactive
68 | C/C=C/C=C/C(=O)O | – | inactive
69 | CCCCC(CC)COP(=O)(OCC(CC)CCCC)OCC(CC)CCCC (configuration not stated) | – | inactive
70 | CC(=O)S[C@H](C(=O)N[C@H]1Cc2ccccc2[C@H]2CCC[C@@H](C(=O)O)N2C1=O)C(C)C | – | inactive
71 | CN(C)C(=O)NC1(c2ccccc2)CCN(CCC[C@]2(c3ccc(Cl)c(Cl)c3)CCCN(C(=O)c3ccccc3)C2)CC1 | – | inactive
72 | CCCCCCCCCC[N+](C)(C)[O-] | – | inactive
73 | CC(C)c1cccc(C(C)C)c1NC(=O)NS(=O)(=O)c1cc(C(C)(C)O)co1 | – | inactive
74 | OCC(O)CO | – | inactive
75 | Nc1nc(Cl)nc2c1ncn2[C@H]1C[C@H](O)[C@@H](CO)O1 | – | inactive
76 | CCCCCCCC(=O)OC | – | inactive
77 | N[C@@H](Cc1c[nH]c2ccccc12)C(=O)O | – | inactive
78 | CCCC(=O)O | – | inactive
79 | Cc1cn([C@H]2C=C[C@@H](CO)O2)c(=O)[nH]c1=O | – | inactive
80 | O=NO | – | inactive
81 | Oc1ccccc1O | – | inactive
82 | Cc1cc(SC2=C(O)C[C@@](CCc3ccc(N)cc3)(C(C)C)OC2=O)c(C(C)(C)C)cc1CO | – | inactive
83 | CCN(CC)CCOc1ccc(C(=C(Cl)c2ccccc2)c2ccccc2)cc1 | 16.1 µM (active) | –
84 | CC(C)COC(=O)CCCCC(=O)OCC(C)C | – | inactive
85 | O=C(O)CN(CC(=O)O)CC(=O)O | – | inactive
86 | CS(=O)(=O)c1ccc([C@@H](C[C@H]2CCC(=O)C2)C(=O)Nc2cnccn2)cc1Cl | – | inactive
87 | CCCCCCC(C=O)=Cc1ccccc1 | – | inactive
